# Bioassay records from PubChem BioAssay.
# D2 antagonist: HTS Assay for Allosteric Antagonists of the Human D2 Dopamine Receptor: Primary Screen for Antagonists. D(2) dopamine receptor (Homo sapiens), P14416. HEK293 TREx D2 cells, calcium flux, dopamine EC80. inhibition, % at 10 µM. 340,000 tested, 2% active; in the data active = inhibition above about 30%; inactive = below that, where a call was filed
# Target sequence (P14416 whole entry, looked up): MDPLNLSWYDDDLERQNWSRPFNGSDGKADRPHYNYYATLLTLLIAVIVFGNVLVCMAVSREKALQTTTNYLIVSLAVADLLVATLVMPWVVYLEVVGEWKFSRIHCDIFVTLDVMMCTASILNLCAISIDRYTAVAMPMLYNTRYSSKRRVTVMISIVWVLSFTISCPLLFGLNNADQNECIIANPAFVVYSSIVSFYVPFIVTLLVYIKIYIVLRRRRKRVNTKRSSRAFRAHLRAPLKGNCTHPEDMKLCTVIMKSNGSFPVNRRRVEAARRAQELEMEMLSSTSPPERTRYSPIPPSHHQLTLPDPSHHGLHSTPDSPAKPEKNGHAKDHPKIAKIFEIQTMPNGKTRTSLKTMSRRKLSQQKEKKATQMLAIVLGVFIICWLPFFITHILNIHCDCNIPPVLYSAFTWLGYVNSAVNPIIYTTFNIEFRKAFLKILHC
#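 Overnight-induced (tetracycline, 30 C) HEK293 T-REx cells carrying force-coupled D2 receive a no-wash calcium dye, then compound, then EC80 dopamine at 180 s; signals are read kinetically throughout.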
# D2 ag-1: HTS Assay for Allosteric Agonists of the Human D2 Dopamine Receptor: Primary Screen for Agonists; D(2) dopamine receptor (Homo sapiens), P14416; 340,000 tested, 0.53% active; HEK293 T-REx D2 cells, calcium flux agonist mode; activation, % at 2 µM;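 active = activation over 3 SD above normal in the single-dose calcium agonist read, cut at about 30% in these data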
#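 Tetracycline-induced HEK293 Trex cells with D2 receptor force-coupled to calcium signaling, plated overnight at 30 C and loaded with no-wash calcium dye. Calcium flux read kinetically for 180 s after compound addition; responses flag agonists.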
# D2 ag-2: Beta-Arrestin HTS for Positive Allosteric Modulators of the Human D2 Dopamine Receptor: Agonists; D(2) dopamine receptor (Homo sapiens), P14416; DiscoveRx PathHunter D2 beta-arrestin, luminescence, 90 min; 100% = 57 uM dopamine signal; activation, % (no concentration beside the values); 360,000 tested, 0.084% active; AID 624465, 2012; in the data active = activation above about 40%; inconclusive = between about 15% and that limit
#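 DiscoveRx PathHunter D2 beta-arrestin cells (2,100/well) attached overnight, then compound-stimulated 90 min at 37 C in HBSS/10 mM HEPES/0.1% Tween-20 buffer; beta-galactosidase complementation read by luminescence after 1 h at ambient temperature. Dopamine 57 uM final (EC100) as control.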
# D2 PAM-1: Beta-Arrestin HTS for Positive Allosteric Modulators of the Human D2 Dopamine Receptor: Potentiators; D(2) dopamine receptor (Homo sapiens), P14416; DiscoveRx D2 beta-arrestin cells, luminescence, 90 min; 100% = 57 uM dopamine signal; potentiation, % (concentration not given with the values); 360,000 tested, 0.23% active; in the data active = potentiation above about 50%; inconclusive = mostly about 30% to 49%
#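 D2 cells co-treated with compound plus 50 nM dopamine (EC20) for 90 min at 37 deg C to detect potentiation. Beta-arrestin recruitment was read as enzyme-fragment luminescence after 1 h at ambient temperature. Full response was set by 57 uM dopamine.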
# D2 PAM-2: HTS Assay for Positive Allosteric Modulators of the Human D2 Dopamine Receptor: Primary Screen for Potentiators. HEK293 T-REx D2, calcium flux, EC20 dopamine potentiation. D(2) dopamine receptor (Homo sapiens), P14416. potentiation, % at 10 µM. 340,000 tested, 0.34% active;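 active = potentiation over 3 SD above the plate norm, cut at about 30% in these data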
#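 Tetracycline-induced HEK293 T-REx cells force-coupled to calcium signalling expressed D2; compounds were pin-added after a 10 s baseline, read kinetically 180 s, then an EC20 dopamine challenge followed with a further 180 s calcium read.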
# Hits are given with their value; 0 = inactive; ? = inconclusive; - = no result given. Only some compounds are listed: those with a hit (about 2.4% of all), similar ones and a draw of the others.
SMILES,D2 antagonist,D2 ag-1,D2 ag-2,D2 PAM-1,D2 PAM-2
CCc1ccc2nc(N(CCCN(C)C)C(=O)c3ccc(S(=O)(=O)N4CCCc5ccccc54)cc3)sc2c1,0,0,0,0,0
CCCc1nn2c(=O)cc(CSCC(=O)Nc3ccc(OC)cc3)nc2s1,0,0,0,0,0
COc1ccc(/C(N)=N/OC(=O)c2cccs2)cc1OC,0,0,42,71,0
COc1ccc(S(=O)(=O)NCC2CCCN(C(=O)c3ccco3)C2)cc1 (stereo not drawn),32,0,0,0,0
Cn1cc(Cl)c(C(=O)NNC(=S)NCc2ccco2)n1,0,0,0,0,0
CCn1c2ccccc2c2cc(NC(=O)Cc3ccc(S(=O)(=O)N4CCOCC4)s3)ccc21,36.2,0,0,0,0
CCc1cc(=S)n2c([nH]c3ccccc32)c1C#N,0,0,0,0,31.7
O=C(COC(=O)/C=C/c1ccccc1)Nc1ccccc1Br,40,0,0,0,0
O=C(CCCOc1ccc(Br)cc1)NCCc1ccc(OC(F)F)cc1,0,0,0,0,0
COc1ccc(-c2ccc(CNCCCSc3nnnn3C)o2)cc1Cl,-,0,-,-,0
CCCN1CN(Cc2ccco2)c2nc3ccccc3n2C1,43,0,0,0,0
Nc1nc(SCC(=O)Nc2ccc(Cl)cc2)[nH]c(=O)c1-c1ccccc1,35.6,0,0,0,0
COc1cccc(C(=O)NCC(=O)N2CCC3(CC2)NCCc2[nH]cnc23)c1OC,30,0,0,0,0
CCCCN1C(N)=NC[C@@H]1Cc1ccc(O)cc1,0,0,0,0,0
O=C(NC1CCN(S(=O)(=O)c2ccccc2C(F)(F)F)CC1)c1ccco1,30.3,0,0,0,0
C/C(C=O)=C/c1ccccc1,0,0,0,0,0
CC(C)(C)c1ccc(C(=O)NC2CCN(Cc3ccccc3)CC2)cc1,54,0,0,0,0
CCOC(=O)N(C)C[C@H]1OCc2cnnn2CCCC(=O)N([C@@H](C)CO)C[C@@H]1C,-,-,0,0,-
O=C(c1ccco1)N1CCCC(N2CCN(c3ccccc3F)CC2)C1 (stereo not drawn),0,0,0,0,0
CC(=O)c1sc2nsc(SCCN3CCOCC3)c2c1N,0,0,0,0,0
Cc1ccc(N2CC(C(=O)N3CCC(c4nc5ccccc5[nH]4)CC3)CC2=O)cc1C (stereo not drawn),33.6,0,0,0,0
CCc1ccc(-c2cc(C)no2)cc1S(=O)(=O)NCCCN1CCN(c2ccccc2)CC1,51,72,0,0,0
Cc1oc(-c2cccs2)nc1CN1CC[C@@](O)(c2ccccc2)[C@H]2CCCC[C@@H]21,0,0,0,0,0
COc1ccc(NC(=O)/C(Cl)=C(/Cl)S(=O)Cc2ccccc2)cn1 (stereo not drawn),32,0,0,0,0
CC(C)CC(=O)Nc1nc2c(s1)CC(C(C)(C)C)CC2 (stereo not drawn),-,0,-,-,0
SMILES,D2 antagonist,D2 ag-1,D2 ag-2,D2 PAM-1,D2 PAM-2
CC1=C(C)CC(C(=O)Nc2nc(-c3ccc(C)cc3C)c(C)s2)C(C(=O)O)C1 (stereo not drawn),0,0,0,60,0
COc1ccccc1-c1cc(C(=O)N/N=C/c2ccoc2)c2ccccc2n1,79.1,0,0,0,0
CCCN1C(=O)c2oc3cc(C)cc(C)c3c(=O)c2C1c1ccc(F)cc1 (stereo not drawn),-,0,-,-,0
Cc1cccc(C)c1NC(=S)N(C)CCc1ccccn1,0,0,0,0,0
CCn1c(COc2ccccc2C)nnc1SCC(=O)NCc1ccccc1,0,0,0,0,0
NC(=O)CSc1oc(-c2cccs2)nc1S(=O)(=O)c1ccc(Br)cc1,-,0,-,-,0
CCOC(=O)Cc1ccc2sc(-c3ccccc3)nc2c1,32.2,0,0,0,0
COc1cccc(/C=N/NC(=S)Nc2cccc(S(=O)(=O)N(C)C)c2)c1,0,0,0,0,0
COc1ccccc1N1CCN(CC(=O)Nc2ccc(-n3cnnn3)cc2)CC1,0,0,0,0,0
COc1ccc(N2CCN(c3ccc4nnc(CCC(=O)Nc5ccc(C)cc5)n4n3)CC2)cc1,34.0,0,0,0,0
COc1ccccc1N1CCN(CCOc2c(OC)cccc2OC)CC1,97.5,0,0,0,0
Brc1ccc(C2Nc3cccc4cccc(c34)N2)o1,0,0,0,61.3,0
O=C(CCNC(=O)c1ccc(Br)cc1)Nc1cccc(S(=O)(=O)N2CCCC2)c1,38,0,0,0,0
CN1CCN(CC(=O)Nc2ccccc2[N+](=O)[O-])CC1,0,0,0,0,0
COc1ccccc1N1CCN(C(=O)C2CC=CCC2C(=O)O)CC1 (stereo not drawn),33,0,0,0,0
OCCN(Cc1ccccc1)CC1CCCCC1,0,0,0,0,0
CCOC(=O)CSc1nc2cc3c(cc2cc1CC)OCCO3,0,0,0,0,75
COc1ccc(NC(=O)CSc2nc(O)c(Cc3ccccc3)c(=O)[nH]2)cc1,52.6,0,0,0,0
CCCCNC(=O)C1(C)CCCCN1C(=O)c1cncc(Br)c1 (stereo not drawn),-,-,0,0,-
CC1(NC(=O)C2CCCCC2)CCS(=O)(=O)C1 (stereo not drawn),42,0,0,0,0
N#CCOC(=O)C1CCN(S(=O)(=O)c2ccc3c(c2)OCCO3)CC1,0,0,0,0,34
COCCNC(=O)C1(C)Cc2c(-c3cccc(NC(C)=O)c3)ccnc2O1 (stereo not drawn),-,-,0,0,-
COc1cc(C)c(NC(=O)C2CCN(S(=O)(=O)c3cccs3)CC2)cc1OC,0,0,0,0,0
CN(C)/C=N/c1ncc(C(=O)c2ccc(Cl)cc2)s1,57,0,0,0,0
COc1ccc2c(c1)C=C(CN1CCC(CO)(CCc3ccccc3)CC1)CO2,31,0,0,0,0
O=C(NCCOCCn1c(=O)oc2ccccc21)Nc1ccc(F)cc1,-,0,-,-,0
COc1ccc(NC(=O)N2CCCC(C(=O)NC(C)C)C2)cc1 (stereo not drawn),32.7,0,0,0,0
COc1cc(CNc2ccc3[nH]c(=O)[nH]c3c2)ccc1OCc1ccccc1F,0,0,0,0,0
O=C1CN(S(=O)(=O)c2ccccc2)CC(=O)N1CCc1ccccc1,0,0,0,0,0
CC(NC(=O)c1ccccc1F)c1nnc(SCC(=O)Nc2nccs2)n1C (stereo not drawn),0,0,0,0,41
